Data reported in PubChem BioAssay (EPA / NIEHS).
Where “and” joins values, the source holds several entries; their conditions need not be identical. Equal entries are not always repeated. Results filed as inconclusive are left out. Some structures have more than one record in an assay (separate samples or runs), and their calls can disagree. Calls of active or inactive are those of the source. The calls were made as follows: active = hit-call score of the fitted dose curve at least 0.9, where 1 is the maximum; inconclusive = response in the unintended direction; inactive = score below 0.9.

Key:
[1] = Tanguay_ZF_120hpf_MORT_legacy: (Legacy) Oregon State University Tanguay Lab 120 Hour Post-fertilization zebrafish Assay for Mortality (AID 2283633);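 as to AC50: fitted as increase in binary mortality versus DMSO negative control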
Procedure, shortened: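 Brightfield scoring of embryo death (binary) at 24 and 120 hpf; static exposure 6–120 hpf, 28C, sealed and foil-covered. Pronase-dechorionated 5D wild-type larvae, single embryo per well. DMSO 0.64% v/v; trimethyltin chloride 5uM positive control.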

[2] = Tanguay_ZF_120hpf_YSE_legacy: (Legacy) Oregon State University Tanguay Lab 120 Hour Post-fertilization zebrafish Assay for Yolk Sac Edema (AID 2283634);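 as to AC50: actives raise the incidence of yolk sac edema above the DMSO baseline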
Procedure, shortened: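 Binary brightfield scoring of yolk sac edema at 120 hpf; DMSO baseline, gain-of-signal fitting. Dechorionated 5D larvae, one per well, static exposure 6–120 hpf, 28C, 0.64% DMSO. Dead embryos not scored.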

[3] = Tanguay_ZF_120hpf_AXIS_legacy: (Legacy) Oregon State University Tanguay Lab 120 Hour Post-fertilization zebrafish Assay for Body Axis Malformation (AID 2283635);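 as to AC50: potency for an increased fraction of larvae scored with body axis malformation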
Procedure, shortened: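 Embryos: 5D wild-type, pronase-dechorionated 4 hpf; static exposure 6–120 hpf, 28C, sealed, dark, 1 embryo/well, 0.64% DMSO. 120 hpf axis malformation scored present/absent; dead embryos excluded. Analysed as gain of signal vs DMSO.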

[4] = Tanguay_ZF_120hpf_EYE_legacy: (Legacy) Oregon State University Tanguay Lab 120 Hour Post-fertilization zebrafish Assay for Eye Malformation (AID 2283636)
Procedure, shortened: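 Read-out is binary presence or absence of eye malformation, scored by brightfield microscopy at 120 hpf. Single larvae were exposed from 6 hpf in embryo medium containing 0.64% DMSO, with DMSO as baseline.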

[5] = Tanguay_ZF_120hpf_SNOU_legacy: (Legacy) Oregon State University Tanguay Lab 120 Hour Post-fertilization zebrafish Assay for Snout Malformation (AID 2283637)
Procedure, shortened: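 Snout malformation read as a yes/no call on brightfield images of 120 hpf larvae (Tropical 5D strain). Static exposure began at 6 hpf on dechorionated embryos in 0.64% DMSO, with gain of signal analysed versus DMSO controls.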

[6] = Tanguay_ZF_120hpf_JAW_legacy: (Legacy) Oregon State University Tanguay Lab 120 Hour Post-fertilization zebrafish Assay for Jaw Malformation (AID 2283638);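 as to AC50: active means more embryos with jaw malformation than DMSO controls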
Procedure, shortened: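 Binary jaw-malformation calls at 120 hpf by brightfield imaging; DMSO (0.64% v/v) = baseline. Embryos: 5D wild-type, pronase-dechorionated, one per well from 6 hpf, static exposure, 28C, sealed, dark.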

[7] = Tanguay_ZF_120hpf_OTIC_legacy: (Legacy) Oregon State University Tanguay Lab 120 Hour Post-fertilization zebrafish Assay for Otic Vesicle Malformation (AID 2283639)
Procedure, shortened: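 Embryos from 5D wild-type adults exposed in plates; DMSO 0.64% v/v final. Sealed, light-protected, 28C, static to 120 hpf. Otic vesicle malformation recorded as binary endpoint; gain-of-signal fitted vs DMSO.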

[8] = Tanguay_ZF_120hpf_PE_legacy: (Legacy) Oregon State University Tanguay Lab 120 Hour Post-fertilization zebrafish Assay for Pericardial Edema (AID 2283640);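 as to AC50: potency for increased incidence of pericardial edema versus DMSO baseline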
Procedure, shortened: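 Static waterborne exposure, 5D wild-type embryos, 28C, to 120 hpf; final DMSO 0.64% (vol/vol). Binary PE call at 120 hpf by brightfield; fitted upward vs DMSO baseline. 5uM trimethyltin chloride as positive control.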

[9] = Tanguay_ZF_120hpf_PFIN_legacy: (Legacy) Oregon State University Tanguay Lab 120 Hour Post-fertilization zebrafish Assay for Pectoral Fin Malformation (AID 2283648);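 also: each larva judged yes or no for fin defect by brightfield with dead larvae skipped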
Procedure, shortened: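 5D WT zebrafish; pronase dechorionation 4 hpf; 1 embryo/well at 6 hpf; static exposure to 120 hpf, 28C, sealed, foil-covered; final DMSO 0.64% v/v; 5 uM trimethyltin chloride positive control; fin defect scored yes/no.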

[10] = Tanguay_ZF_120hpf_CFIN_legacy: (Legacy) Oregon State University Tanguay Lab 120 Hour Post-fertilization zebrafish Assay for Caudal Fin Malformation (AID 2283649)
Procedure, shortened: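 Dechorionated 5D wild-type zebrafish, static exposure 6–120 hpf, 28C, sealed and dark, 0.64% v/v DMSO final. Binary fin-malformation call at 120 hpf, brightfield; gain of signal vs DMSO baseline.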

SMILES	outcome [1]	outcome [2]	outcome [3]	outcome [4]	outcome [5]	outcome [6]	outcome [7]	outcome [8]	outcome [9]	outcome [10]	AC50 [2]	AC50 [3]	AC50 [4]	AC50 [5]	AC50 [6]	AC50 [7]	AC50 [8]	AC50 [9]	AC50 [10]	AC50 [1]
C#CCN1C(=O)COc2cc(F)c(N3C(=O)C4=C(CCCC4)C3=O)cc21	inactive	inactive	inactive	inactive	inactive	inactive	inactive	inactive	inactive	inactive	–	–	–	–	–	–	–	–	–	–
CC(C)(C)C(O)/C(=C\c1ccc(Cl)cc1Cl)n1cncn1 (stereo unspecified)	inactive	–	–	–	–	–	–	–	–	–	34.4 µM (active)	70.7 µM (active)	37.4 µM (active)	30.9 µM (active)	25 µM (active)	11.6 µM (active)	42.4 µM (active)	42.5 µM (active)	–	–
CC(C)(C)C(O)C(Oc1ccc(Cl)cc1)n1cncn1 (stereo unspecified)	inactive	–	–	–	inactive	inactive	–	–	–	inactive	40.2 µM (active) and 31 µM (active) and 43.9 µM (active)	40.7 µM (active) and 31.9 µM (active) and 48.1 µM (active)	43.8 µM (active) and 32.4 µM (active) and 39.9 µM (active)	33.7 µM (active) and 47.3 µM (active)	32 µM (active) and 51.8 µM (active)	46.2 µM (active) and 33 µM (active) and 45.3 µM (active)	47.5 µM (active) and 32.6 µM (active) and 43.3 µM (active)	47.2 µM (active) and 33.2 µM (active) and 39.7 µM (active)	40.7 µM (active)	–
N#CN	inactive	inactive	inactive	inactive	inactive	inactive	inactive	inactive	inactive	inactive	–	–	–	–	–	–	–	–	–	–
CNC(=O)/C=C(\C)OP(=O)(OC)OC	inactive	inactive	inactive	inactive	inactive	inactive	inactive	inactive	inactive	–	–	–	–	–	–	–	–	–	–	–
CCC(C)Nc1c([N+](=O)[O-])cc(C(C)(C)C)cc1[N+](=O)[O-] (stereo unspecified)	inactive	inactive	inactive	inactive	inactive	inactive	inactive	inactive	inactive	inactive	–	–	–	–	–	–	–	–	–	–
Oc1cc(Cl)ccc1Oc1ccc(Cl)cc1Cl	inactive	inactive	inactive	inactive	inactive	inactive	inactive	inactive	inactive	inactive	–	–	–	–	–	–	–	–	–	26.5 µM (active)
ClC1C(Cl)C(Cl)C(Cl)C(Cl)C1Cl (stereo unspecified)	inactive	inactive	inactive	inactive	inactive	inactive	inactive	inactive	inactive	inactive	–	–	–	–	–	–	–	–	–	–
O=C1c2ccccc2C(=O)N1SC(Cl)(Cl)Cl	inactive	inactive	inactive	inactive	inactive	inactive	inactive	inactive	inactive	inactive	–	–	–	–	–	–	–	–	–	–
CCCN(CCOc1c(Cl)cc(Cl)cc1Cl)C(=O)n1ccnc1	inactive	inactive	inactive	inactive	inactive	inactive	inactive	inactive	inactive	inactive	–	–	–	–	–	–	–	–	–	–
Oc1ccc(Cl)cc1Cc1ccccc1	–	inactive	inactive	inactive	inactive	inactive	inactive	inactive	inactive	inactive	–	–	–	–	–	–	–	–	–	10.8 µM (active) and 6.48 µM (active) and 36 µM (active)
O=C(Nc1ccccc1)Nc1cnns1	inactive	inactive	inactive	inactive	inactive	inactive	inactive	inactive	inactive	inactive	–	–	–	–	–	–	–	–	–	–
COc1nn(CSP(=S)(OC)OC)c(=O)s1	inactive	inactive	inactive	inactive	inactive	inactive	inactive	inactive	inactive	inactive	–	–	–	–	–	–	–	–	–	–
O=S1OCC2C(CO1)C1(Cl)C(Cl)=C(Cl)C2(Cl)C1(Cl)Cl (stereo unspecified)	inactive	inactive	inactive	inactive	inactive	inactive	inactive	inactive	inactive	inactive	–	–	–	–	–	–	–	–	–	–
C[C@H]1[C@H](c2ccc(Cl)cc2)SC(=O)N1C(=O)NC1CCCCC1	inactive	inactive	inactive	inactive	inactive	inactive	inactive	inactive	inactive	inactive	–	–	–	–	–	–	–	–	–	–
CCC(C)(C)C(=O)OC1=C(c2ccc(Cl)cc2Cl)C(=O)OC12CCCCC2	inactive	inactive	inactive	inactive	inactive	inactive	inactive	inactive	inactive	inactive	–	–	–	–	–	–	–	–	–	–
CN1CSC(=S)N(C)C1	inactive	–	–	–	–	–	inactive	–	inactive	–	26.6 µM (active)	21.3 µM (active)	34.9 µM (active)	24.9 µM (active)	8.18 µM (active)	–	35 µM (active)	–	–	–
